PubChem BioAssay AID430 (Sanford-Burnham Center for Chemical Genomics, 2006)
Among all 63,000 compounds or so, about 1,100 (1.7%) were called active. Many of the other results were omitted from the sample, so actives are more common in it than they were. Measured potencies and affinities stand elsewhere. A number with no mark means an inactive call. No stated cut-off is given here; in the data, active means cytotoxicity above about 50%; inactive means the rest.

Assay: HPDE-C7 pancreatic duct cell viability loss – fluorescence, HTS (AID 430);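 further: cells exposed to compound for 48 hours before viability readout; 0% = vehicle and 100% = reference cytotoxic drug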
Details: HPDE-C7 pancreatic duct cells viability, at 10 µM, hits give high values

| Structure (SMILES) | cytotoxicity |
| --- | --- |
| CC1=C(C(=O)Nc2ccccn2)C(c2ccc(F)cc2)n2ncnc2N1 (stereo not given) | -6% |
| COCCCn1c(=S)[nH]c2ccc(N3CCOCC3)cc2c1=O | -10.8% |
| COc1ccc(NC(=O)C2CC(c3ccc(OC)c(OC)c3)=NO2)cc1OC (stereo not given) | -6.6% |
| COc1ccc(CN2CCN(S(=O)(=O)c3ccccc3)CC2)c(OC)c1 | -0.4% |
| CCNC(=O)CSc1nc2ccccc2c(=O)n1OC | -1% |
| O=C1C(=O)N(Cc2ccco2)C(c2cccc(Cl)c2)/C1=C(\O)c1ccc2c(c1)OCCO2 (stereo not given) | 3.5% |
| Cc1cccc(CS(=O)(=O)Cc2ccc(C(=O)NCc3cccnc3)o2)c1 | -7.1% |
| CC(C)c1nc(SCc2c(F)cccc2Cl)c2c(=O)n(C)c(=O)n(C)c2n1 | 77.1% (active) |
| COC(=O)COc1ccc(S(=O)(=O)Nc2cc(OC)ccc2OC)cc1 | -2.9% |
| Cc1ccc(/C(O)=C2/C(=O)C(=O)N(Cc3cccnc3)C2c2ccccn2)cc1 (stereo not given) | 10.4% |
| O=C(NCC1COCCO1)C1CCN(S(=O)(=O)c2ccccc2)CC1 (stereo not given) | -6.9% |
| CCSc1nnc(NC(=O)c2cc3c(s2)CCCC3)s1 | 7.4% |
| CNc1oc(Cc2cccc3ccccc23)nc1C#N | 3.8% |
| O=C(NCc1ccc(F)cc1)c1ccc(CS(=O)(=O)Cc2ccccc2F)o1 | -13.3% |
| CCS(=O)(=O)N1Cc2ccccc2CC1C(=O)Nc1nc2ccccc2[nH]1 (stereo not given) | 6.5% |
| FC(F)(F)c1cc(-c2ccco2)nc(-n2nc(C(F)(F)F)cc2C2CC2)n1 | 5.7% |
| CC1=CC(C)(C)N2C(=O)C3(C(C#N)=C(N)Oc4cc(O)ccc43)c3cccc1c32 (stereo not given) | 68.4% (active) |
| O=C(CN(C1CC1)S(=O)(=O)c1ccc(S(=O)(=O)N2CCCCCC2)cc1)Nc1ccccc1 | 7.4% |
| Fc1ccc(-c2cc3nc(-c4ccccc4)cc(N4CCOCC4)n3n2)cc1 | -7% |
| O=C(Cc1cn2ccsc2n1)Nc1nc2c(s1)CCCC2 | 6.8% |
| Cc1cc(NC(=O)COC(=O)c2ccc(S(=O)(=O)N3CCCc4ccccc43)cc2)no1 | 58.6% (active) |
| CCCc1[nH]nc2c1C(c1ccccc1OC)C(C#N)=C(N)O2 (stereo not given) | 4.9% |
| CCOC(=O)c1c(C)noc1CP(=O)(c1ccccc1)c1ccccc1 | 4.8% |
| CCOC(=O)c1c(C)oc2c1cc(O)c1ccccc12 | 15.4% |
| Fc1ccccc1CSc1nnnn1-c1ccc2c(c1)OCO2 | -2% |

| Structure (SMILES) | cytotoxicity |
| --- | --- |
| CC(=O)Nc1ccc(S(=O)(=O)N2CCN(c3cc(C)nc4ccccc34)CC2)cc1 | 2.1% |
| CCOc1ccccc1NC(=O)Cn1nnc(C(=O)Nc2ccc(C)cc2)c1N | -0.5% |
| CCOC(=O)c1c(O)c2c(n(Cc3ccco3)c1=O)CCCC2 | -1.8% |
| CCCCOc1ccccc1NC(=O)CC1Nc2ccccc2NC1=O (stereo not given) | -9.1% |
| CC1CN(c2nc3ccccc3nc2C(C#N)C(=O)NC2CCCCC2)CC(C)O1 (stereo not given) | -15.5% |
| COCCOC(=O)C1=C(C)NC(SCC(=O)NC(C)(C)C)=C(C#N)C1c1ccco1 (stereo not given) | 10.7% |
| COc1cc(NC(=O)c2cnn3c(C)cc(C)nc23)c(OC)cc1Cl | 12.9% |
| O=S(=O)(Nc1cccc2ncccc12)c1cccs1 | 45.6% |
| CS(=O)(=O)N1CCc2cc(S(=O)(=O)N3CCN(Cc4ccc5c(c4)OCO5)CC3)ccc21 | 6.1% |
| COC(=O)c1c(C)nn(-c2ccccc2)c1N | 4.7% |
| Cn1c(Cn2c(=O)sc3ccccc32)nnc1SCC(=O)Nc1ccc(F)cc1 | -7.1% |
| COc1cc(OC)cc(-c2nnc(Nc3nc4c(F)cccc4s3)o2)c1 | 8.8% |
| CN1Cc2cc(C(=O)c3cc(Cl)cc(CSc4ncccn4)c3O)cnc2NC1=O | 68.2% (active) |
| O=C(O)CCC(=O)N1CCc2cc(S(=O)(=O)NC3CCCc4ccccc43)ccc21 (stereo not given) | 3.4% |
| CCn1c(=O)cc(SCC(=O)Nc2cccnc2)c2ccccc21 | -11.6% |
| CCOC(=O)c1c(NC(=O)CN2CCOCC2)sc2c1CCCC2=O | 3.3% |
| Cn1c(=O)[nH]c(=O)c2c1nc(N1CCOCC1)n2CC(O)COc1ccccc1 (stereo not given) | -10.9% |
| O=C(O)CSc1ncn[nH]1 | 1% |
| O=C(Nc1ccc(Cl)c(Cl)c1)N1CCSC1c1ccco1 (stereo not given) | 62.5% (active) |
| CSc1ccc(C2C(C#N)=C(N)Oc3c2ccc(=O)c2c(C)oc(C)c32)cc1 (stereo not given) | -8.9% |
| c1ccc(CCN2CN(CCCN3CCOCC3)c3nc4ccccc4n3C2)cc1 | -23.9% |
| COc1ccc(C(=O)Nc2nc3ccccc3[nH]2)cc1OC | -5.6% |
| COc1ccc(Cl)cc1N(CC(=O)N1CCN(Cc2ccccc2)CC1)S(C)(=O)=O | -0.8% |
| CCn1cnc2scc(-c3ccccc3)c2c1=O | -9.7% |
| O=C(CC(O)(c1ccccc1)C(F)(F)C(F)F)c1cccs1 (stereo not given) | 2.3% |

| Structure (SMILES) | cytotoxicity |
| --- | --- |
| CCC(=O)Nc1c(C#N)c2nc3ccccc3nc2n1-c1ccccc1C | 2.9% |
| Cc1ccc(S(=O)(=O)C(C#N)c2nc3ccccc3nc2N2CCC(C)CC2)cc1 (stereo not given) | 5.7% |
| COc1ccc(Nc2cc(C(=O)NCCCN3CCN(C)CC3)c3ccccc3n2)c(OC)c1 | 2% |
| N=c1c2c(-c3ccccc3)c(-c3ccccc3)n(Cc3ccco3)c2ncn1CCN1CCOCC1 | 29.6% |
| Cc1sc2nc3n(c(=O)c2c1C)CCCS3 | 3.5% |
| Cc1ccc(-c2nc3ccccc3o2)cc1NC(=O)c1ccc2c(c1)OCO2 | -10% |
| O=C(Cn1cc2c(n1)CCCC2)NC1CCCCCC1 | -9.2% |
| COc1ccc(N2CCN(C(=O)CCNS(=O)(=O)c3ccc(Br)s3)CC2)cc1 | -17.4% |
| COc1cc(NC(=O)c2ccco2)ccc1NC(=O)c1ccccc1Cl | 2.8% |
| COc1ccc(CN/C=C2\CCCCC2=O)cc1 | 5.7% |
| CCOC1(NC(=O)c2ccccc2)C(C)=CC(=O)C=C1C | -9.8% |
| CCCn1c(NC(=O)c2ccc(C)cc2)nc2ccccc21 | -34.1% |
| CCC(C)(C)n1nnnc1C(c1cc2cc(OC)ccc2[nH]c1=O)N1CCc2ccccc21 (stereo not given) | 2.6% |
| C=CCn1c(SCn2nnc3ccccc3c2=O)nnc1-c1ccc(F)cc1 | -0.2% |
| COc1ccccc1-c1nc2n(n1)C(c1ccc(Cl)cc1)C(C(N)=O)=C(C)N2 (stereo not given) | 5.8% |
| N#CCCn1c(-c2nonc2NC(=O)c2ccccc2Cl)nc2ccccc21 | 41.9% |
| CCOC(=O)Cc1c(C)c2ccc(N(CC)CC)cc2oc1=O | -17.8% |
| C=CCOC(=O)C1=C(C)NC(SCC(=O)N(CC)CC)=C(C#N)C1c1ccco1 (stereo not given) | 12.7% |
| CCOC(=O)N1CCC(NC(=O)CC(NS(=O)(=O)c2ccc(Cl)cc2)c2ccco2)CC1 (stereo not given) | -6.1% |
| CCCC(c1nnnn1C1CCCCC1)N1CCN(c2ncccn2)CC1 (stereo not given) | -4% |
| CC(C)CNC(=O)c1c(N)n(/N=C/c2ccccn2)c2nc3ccccc3nc12 | 14.8% |
| c1ccc(Cn2ncc3c(NCc4ccco4)ncnc32)cc1 | 8.9% |
| CC(C)N(Cc1ccccc1)S(=O)(=O)N(C)C | -7.9% |
| CCOC(=O)c1ccc(N2CC(O)=C(c3nc4ccccc4c(=O)[nH]3)C2=N)cc1 | 38.3% |
| O/N=C(/Cc1ccccn1)c1ccccc1 | 2% |

| Structure (SMILES) | cytotoxicity |
| --- | --- |
| FC(F)C(F)(F)C(F)(F)C(F)(F)c1cc(-c2ccccc2)n[nH]1 | 83.3% (active) |
| COc1cc(C2=NOC(C(=O)NCc3ccco3)C2)cc(OC)c1OC (stereo not given) | 32.6% |
| Nc1c(C(=O)NCC2CCCO2)c2nc3ccccc3nc2n1-c1ccccc1 (stereo not given) | 11.1% |
| CCOC(=O)c1cccc(NC(=O)CSc2nnc(-c3ccncc3)n2CCCOC)c1 | -11.4% |
| Cc1ccnc(NS(=O)(=O)c2ccc(NS(=O)(=O)Cc3ccccc3)cc2)n1 | -21.7% |
| Cc1csc(SCc2nnc(-c3ccccc3Br)o2)n1 | -11.9% |
| CCCc1[nH]nc2c1C(c1ccc(OC)cc1OC)C(C#N)=C(N)O2 (stereo not given) | -5% |
| Cc1ccc(-c2nsc3c(N4CCN(C(=O)c5ccco5)CC4)ncnc23)cc1 | -21.7% |
| O=C(Cn1cnc2c(nnn2Cc2ccccc2F)c1=O)OCc1ccccc1 | -18.4% |
| COc1ccc(CNc2nc3c(c(=O)[nH]c(=O)n3C)n2Cc2ccccc2C)cc1 | -5.5% |
| COc1cc(S(=O)(=O)N2CCN(c3ccccc3)CC2)ccc1Cl | -12.6% |
| COc1ccc(CN(CC2CCCO2)S(=O)(=O)c2ccc(C(=O)O)cc2)cc1OC (stereo not given) | 8.1% |
| O=C(c1ccco1)c1nnn(Cc2ccccc2)c1-c1ccccc1 | -7.7% |
| CCOc1ccccc1NC(=O)CN(c1ccc(C)cc1)S(=O)(=O)c1c(C)noc1C | -19.7% |
| CCOc1ccc(-c2nc(N)ncc2-c2ccccc2)c(O)c1 | 2.3% |
| Cc1cccc(NC(=O)c2cc3c(n(-c4ccccc4)c2=O)CCCC3=O)n1 | 9.4% |
| COc1ccc(OCC(=O)N(C)Cc2ccccc2)cc1 | -16.7% |
| CCOC(=O)c1c(NC(=O)CSc2n[nH]c(N)n2)sc(CC)c1C | -3.3% |
| CCOC(=O)C(C)Oc1cccc2c(=O)n(CC(=O)NCc3ccc4c(c3)OCO4)ccc12 (stereo not given) | 53% (active) |
| Cc1csc2ncc(C(=O)Nc3ccccc3F)c(=O)n12 | 51.2% (active) |
| N#CC(c1nc2ccccc2nc1N1CCCC1)S(=O)(=O)c1ccccc1 (stereo not given) | -10.1% |
| CSc1cccc(NC(=O)CN(C2CCCCC2)S(C)(=O)=O)c1 | -17.9% |
| Cc1ccc2cccc(S(=O)(=O)N3CCN(c4cccc(Cl)c4)CC3)c2n1 | 7% |
| O=C(Nc1cc(=O)c2ccccc2o1)N1CCCCC1 | -24.9% |
| CCOC(=O)C1=C(C)NC(SCC(=O)Nc2cc(C)on2)=C(C#N)C1c1cccs1 (stereo not given) | 10.6% |
